The source of these data is the supplement of paper PMC3545927.

The other results are listed elsewhere or left out. The hit rate among all sequences tested is not known here.

In the assay the target is furin, P09958. Description: furin cleavage Z-score vs untreated control; higher = more cleavage, active = 3.5 or more, inactive = 1 or less, 8 variable residues between constant flanks. Here is the method:
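Multiplexed peptide-cDNA fusion cleavage assay. 8-mer variable peptides flanked by constant Cys-Ala (N-term) and Ala-Gly-Asn-Ala-Ser-Ala-Ser-Ala (C-term) and conjugated to a cDNA oligonucleotide were bead-immobilised via the N-terminus. They were treated with purified furin at a 1:10 enzyme:substrate ratio in 50 mM HEPES pH 7.5, 1 mM CaCl2, 100 mM NaCl for 7.5, 15 or 30 min. Released cDNA was counted by next-generation sequencing, and log counts versus no-furin controls were lowess-adjusted and converted to robust Z-scores.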

Chain of furin, P09958 (P09958 whole entry, the tested form may be a part): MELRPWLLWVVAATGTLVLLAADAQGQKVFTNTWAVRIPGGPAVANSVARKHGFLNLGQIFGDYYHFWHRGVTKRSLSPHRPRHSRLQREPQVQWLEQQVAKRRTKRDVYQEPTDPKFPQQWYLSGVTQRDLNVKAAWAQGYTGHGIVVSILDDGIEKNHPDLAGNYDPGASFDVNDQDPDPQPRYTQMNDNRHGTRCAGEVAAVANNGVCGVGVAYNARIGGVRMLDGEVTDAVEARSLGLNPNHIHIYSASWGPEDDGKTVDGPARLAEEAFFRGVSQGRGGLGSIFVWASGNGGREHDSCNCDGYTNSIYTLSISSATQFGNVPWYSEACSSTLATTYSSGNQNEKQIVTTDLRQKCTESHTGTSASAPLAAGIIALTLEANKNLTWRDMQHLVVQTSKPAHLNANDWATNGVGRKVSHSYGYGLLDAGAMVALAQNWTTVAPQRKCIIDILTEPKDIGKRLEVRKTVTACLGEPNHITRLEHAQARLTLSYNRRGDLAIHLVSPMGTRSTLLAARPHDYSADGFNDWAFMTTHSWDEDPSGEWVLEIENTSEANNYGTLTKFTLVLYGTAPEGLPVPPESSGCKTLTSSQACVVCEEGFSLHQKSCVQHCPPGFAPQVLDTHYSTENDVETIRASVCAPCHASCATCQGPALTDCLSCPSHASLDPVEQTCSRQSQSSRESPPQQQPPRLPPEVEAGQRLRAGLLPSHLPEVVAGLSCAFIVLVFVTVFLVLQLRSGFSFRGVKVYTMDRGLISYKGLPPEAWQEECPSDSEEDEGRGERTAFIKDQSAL

Take CAMEECSQTLAGNASASA [HC1758]: the “furin cleavage Z-score” value (7.5 min) is 0.0304 (inactive), the “furin cleavage Z-score” value (15 min) was 0.61 (inactive) and the “furin cleavage Z-score” value (30 min) was 0.799 (inactive).

Turning to CAVLNPSVAAAGNASASA [HC787], the “furin cleavage Z-score” value is, setting by setting: (7.5 min) -0.311 (inactive); (15 min) -0.0498 (inactive); (30 min) -0.157 (inactive).

Regarding CAPLLLLLLAAGNASASA [HC558], the “furin cleavage Z-score” value runs as follows: (7.5 min) -0.475 (inactive); (15 min) -2.1 (inactive); (30 min) 0.488 (inactive).

With CAREGNASRCAGNASASA [HC276], the “furin cleavage Z-score” value by setting is: (7.5 min) -0.0161 (inactive); (15 min) -0.511 (inactive); (30 min) -0.0787 (inactive).

In the case of CAPLKRFKRAAGNASASA [FS-699], the “furin cleavage Z-score” value was 12.2 (active) (7.5 min), 12 (active) (15 min) and 9.3 (active) (30 min).

In the case of CAPKGRPKRAAGNASASA [FS-1047], the “furin cleavage Z-score” value is 11.3 (active) (7.5 min), 13.3 (active) (15 min) and 9.54 (active) (30 min).

Consider CAQGTRFKRAAGNASASA [FS-847], for which the “furin cleavage Z-score” value (7.5 min) was 11.1 (active), the “furin cleavage Z-score” value (15 min) was 10.3 (active) and the “furin cleavage Z-score” value (30 min) was 8.39 (active).

Regarding CAILGGWVAAAGNASASA [HC1066], the “furin cleavage Z-score” value (7.5 min) is -0.934 (inactive), the “furin cleavage Z-score” value (15 min) is -0.574 (inactive) and the “furin cleavage Z-score” value (30 min) is -1.27 (inactive).

With CAQLGRPKRCAGNASASA [FS-1248], the “furin cleavage Z-score” value was 8.77 (active) (7.5 min), 10.3 (active) (15 min) and 8.22 (active) (30 min).

Turning to CAEVQCHRPSAGNASASA [HC2362], the “furin cleavage Z-score” value by setting is: (7.5 min) 0.385 (inactive); (15 min) 1.46; (30 min) 0.778 (inactive).

Regarding CAWRVSAEEYAGNASASA [HC1202], the “furin cleavage Z-score” value was -0.863 (inactive) (7.5 min), -1.63 (inactive) (15 min) and -0.815 (inactive) (30 min).

For the sequence CAMEECSIHLAGNASASA [HC1724], the “furin cleavage Z-score” value (7.5 min) is 0.188 (inactive), the “furin cleavage Z-score” value (15 min) was determined as 1.13 and the “furin cleavage Z-score” value (30 min) is 0.153 (inactive).

For CARTRRNIDAAGNASASA [FS-3111], the “furin cleavage Z-score” value is, setting by setting: (7.5 min) 6.35 (active); (15 min) 7.27 (active); (30 min) 4.76 (active).

CARTRRSINSAGNASASA [FS-2316]: the “furin cleavage Z-score” value is 7.8 (active) (7.5 min), 8.93 (active) (15 min) and 7.57 (active) (30 min).

Consider CAVTNDCPNSAGNASASA [HC262], for which the “furin cleavage Z-score” value reads like this: (7.5 min) -1.55 (inactive); (15 min) -2.42 (inactive); (30 min) -2.48 (inactive).

As to CAVRSRSIRSAGNASASA [FS-1663], the “furin cleavage Z-score” value is, setting by setting: (7.5 min) 11.3 (active); (15 min) 11.8 (active); (30 min) 8.54 (active).

In the case of CAASSRNIRSAGNASASA [FS-924], the “furin cleavage Z-score” value runs as follows: (7.5 min) 5.59 (active); (15 min) 8.19 (active); (30 min) 6.71 (active).

Consider CARTRRCVCVAGNASASA [FS-3213], for which the “furin cleavage Z-score” value is -0.371 (inactive) (7.5 min), -0.858 (inactive) (15 min) and -0.127 (inactive) (30 min).

Regarding CARTRRTSKPAGNASASA [FS-1937], the “furin cleavage Z-score” value (7.5 min) is 0.687 (inactive), the “furin cleavage Z-score” value (15 min) amounted to 3.02 and the “furin cleavage Z-score” value (30 min) was 2.44.

Turning to CAEVVTSTLVAGNASASA [HC2225], the “furin cleavage Z-score” value was -0.125 (inactive) (7.5 min), 0.377 (inactive) (15 min) and -0.731 (inactive) (30 min).

Consider CAEKVVCCSMAGNASASA [HC2134], for which the “furin cleavage Z-score” value runs as follows: (7.5 min) -0.767 (inactive); (15 min) 0.357 (inactive); (30 min) -1.09 (inactive).

Regarding CALDRRSQRSAGNASASA [FS-910], the “furin cleavage Z-score” value was 2.25 (7.5 min), 3.02 (15 min) and 4.23 (active) (30 min).

As for CALSRRSISKAGNASASA [FS-2871], the “furin cleavage Z-score” value is, setting by setting: (7.5 min) 0.267 (inactive); (15 min) 1.81; (30 min) -1.35 (inactive).

CAVHFRSIRSAGNASASA [FS-308]: the “furin cleavage Z-score” value was 8.08 (active) (7.5 min), 8.31 (active) (15 min) and 5.71 (active) (30 min).

In the case of CALSRRSIRSAGNASASA [FS-461], the “furin cleavage Z-score” value reads like this: (7.5 min) 10.4 (active); (15 min) 11.5 (active); (30 min) 9.32 (active).

In the case of CAMSIRSDRSAGNASASA [FS-1646], the “furin cleavage Z-score” value was 1.46 (7.5 min), 0.662 (inactive) (15 min) and 1.58 (30 min).

Turning to CALSAFSLHSAGNASASA [HC1605], the “furin cleavage Z-score” value reads like this: (7.5 min) 0.383 (inactive); (15 min) 0.938 (inactive); (30 min) 1.75.

Regarding CAMEECSDHLAGNASASA [HC1731], the “furin cleavage Z-score” value is, setting by setting: (7.5 min) -0.133 (inactive); (15 min) -1.7 (inactive); (30 min) 1.31.
